Assay outcomes as filed in PubChem BioAssay.
DENV2 CPE: inhibitors of DENV2 cytopathic effect; DENV2-infected cells, cytopathic effect rescue, plate reader; CPE inhibition, % at 9.99 µM; 1.7% of 350,000 active; AID 651640; in the data active = CPE inhibition above about 20%, passing the limit was not always enough; inconclusive = no clear call, values can overlap the other calls; tested in BHK-21 cells;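 also: 0% = median of neutral control wells and 100% = median of positive control wells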
CaV13 ICDI inh: Primary screen for inhibitors of IQ motif and Ca2+-dependent inactivation inhibitor domain binding in CACNA1D, Förster resonance energy transfer in living cells, … | inhibition, % at 12.3 µM | 0.098% of 340,000 active | HEK cells, CFP/YFP FRET ICDI-IQ, plate reader, 10 min; percent FRET-ratio fall versus neutral wells;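 active = mean replicate inhibition of at least 30% and at least 1% of replicates passing that level; inconclusive = only one of the two criteria is met; inactive = neither criterion is met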;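 also: 0% = median of the neutral control wells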
GSIS activator: primary screen for activators of insulin secretion dependent on glucose, INS-1E cells, GLuc reporter luminescence | activation, % at 16.6 µM | 0.61% of 370,000 active | INS-1E GLuc reporter insulin secretion, 2-3 h;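 active = lowest replicate activation of at least 40%, so every replicate reaches that level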;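 also: 0% = median of neutral control wells and 100% = median of IBMX positive control wells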
PGC1a acetyl inh: lowers PGC1a acetylation signal in U2OS cells | AlphaScreen anti-acetyl-lysine; with virally co-expressed GCN5 acetyltransferase | inhibition, % at 15.6 µM | 0.17% of 350,000 active | AID 651687;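 active = every replicate shows inhibition of at least 40%; inconclusive = mean inhibition at least 40% but some replicate below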;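 also: 0% = neutral control wells and 100% = positive control wells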
ERAP1 inh: ERAP1 (human) enzyme inhibition; Q9NZ08; recombinant ERAP1, Leu-AMC fluorescence, 60 min; inhibition, % at 10.7 µM; 0.15% of 340,000 active; AID 652197;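 active = mean replicate inhibition of at least 30%, or all replicates individually reaching that 30% level; inactive = mean below 30% and not every replicate reaching it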;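 also: 0% = neutral control wells and 100% = L-leucinethiol positive control wells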
Target sequence (Q9NZ08 whole entry, looked up): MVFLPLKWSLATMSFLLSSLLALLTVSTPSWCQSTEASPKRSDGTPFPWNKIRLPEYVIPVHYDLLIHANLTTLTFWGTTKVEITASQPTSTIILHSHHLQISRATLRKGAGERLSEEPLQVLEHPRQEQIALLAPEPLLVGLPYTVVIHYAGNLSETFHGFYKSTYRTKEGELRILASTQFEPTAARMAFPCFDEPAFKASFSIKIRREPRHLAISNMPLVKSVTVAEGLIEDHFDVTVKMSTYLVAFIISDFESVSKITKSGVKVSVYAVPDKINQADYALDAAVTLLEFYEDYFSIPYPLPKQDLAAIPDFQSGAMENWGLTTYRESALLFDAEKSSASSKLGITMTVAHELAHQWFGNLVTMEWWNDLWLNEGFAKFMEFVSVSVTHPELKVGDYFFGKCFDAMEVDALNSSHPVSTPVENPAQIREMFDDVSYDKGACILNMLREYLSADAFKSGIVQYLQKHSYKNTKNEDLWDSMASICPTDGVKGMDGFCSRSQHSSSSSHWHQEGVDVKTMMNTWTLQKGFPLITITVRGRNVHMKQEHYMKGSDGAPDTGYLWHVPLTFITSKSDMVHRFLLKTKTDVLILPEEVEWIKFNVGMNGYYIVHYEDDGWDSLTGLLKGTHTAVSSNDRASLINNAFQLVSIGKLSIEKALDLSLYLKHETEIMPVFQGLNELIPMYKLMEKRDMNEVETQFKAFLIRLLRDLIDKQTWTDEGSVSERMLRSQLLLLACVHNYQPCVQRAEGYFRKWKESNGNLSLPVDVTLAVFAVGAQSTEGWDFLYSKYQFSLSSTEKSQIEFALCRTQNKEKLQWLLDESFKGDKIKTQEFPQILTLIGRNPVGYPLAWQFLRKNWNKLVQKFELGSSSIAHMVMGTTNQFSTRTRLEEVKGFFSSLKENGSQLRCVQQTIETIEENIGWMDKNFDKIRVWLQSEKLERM
Ecoli rRNA inh: selective bacterial rRNA inhibition in E. coli | E. coli WT GFP vs humanized-ribosome RFP mutants, fluorescence, 24 h; active compounds read low; DMSO median 0, no signal -100 | 1.6% of 350,000 active | GFP signal change (wild-type ribosome), % (test concentration not listed);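 active = significant combined selectivity score with lowered wild-type GFP, culture density cut under 30%, mutant RFP and density less affected; inactive = any of these conditions unmet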
* = called active by the depositor; i = inactive; ? = inconclusive; . = no result shown; + = active, no number; ! = a repeat was not active. Shown are actives, neighbours in structure and some others; about 3.2% of the full set was active somewhere.

SMILES	DENV2 CPE	CaV13 ICDI inh	GSIS activator	PGC1a acetyl inh	ERAP1 inh	Ecoli rRNA inh
CC(=O)N=c1c(C#N)cc2c(=O)n3ccccc3nc2n1CCCOC(C)C	-3	+	19	-2	i	0
CCCCCCCCN1C(=O)[C@H](CC(=O)NCc2cccs2)C[C@@]2(C(=O)OCC)CCCC=C12	0	-3	-32	.	-2	7
CCSc1ncnc2sc3c(c12)CCC3	.	-5	43*	-19	.	.
COc1cccc(/C=N/NC(=O)CN(C2=NS(=O)(=O)c3ccccc32)c2ccccc2)c1	.	-5	-3	.	.	.
COc1ccc(CC(=O)O/N=C(\N)c2ccc(C)cc2)cc1	0	-2	2	-28	.	-22*
C[C@@H]1CN([C@@H](C)CO)C(=O)c2cc(Br)cnc2O[C@@H]1CN(C)S(C)(=O)=O	32*!	-7	2	5	4	8
Cc1c(CC(=O)O)c(=O)oc2cc3occ(-c4ccccc4)c3cc12	-2	-18	6	6	-2	-19*
O=C(C1CC1)N1C[C@@H]2[C@H](c3ccccc31)[C@H](CO)N2C(=O)c1ccccc1	0	.	1	2	0	0
CCCC(=O)N1CC2(CN(C(=O)C3CCC3)C2)c2c(n(C)c3cc(OC)ccc23)[C@@H]1CO	0	.	-11	.	1	-1
COc1ccc(N(C(=O)CCl)C(C(=O)NCCc2ccccc2)c2cccs2)cc1 (stereo not drawn)	2	-5	53*	61*	3	-12
COc1ccc(-c2cnc3c(c2)C(=O)N([C@H](C)CO)C[C@@H](C)[C@@H](CN(C)Cc2ccc(C(=O)O)cc2)O3)cc1	?	.	6	0	-1	-3
CC(C)C(=O)Nc1ccc2c(c1)C(=O)N(C)[C@H]1CC[C@@H](CC(=O)NCc3ccccc3F)O[C@H]1CO2	-4	.	1	-1	.	-4
C[C@@H]1CN([C@H](C)CO)S(=O)(=O)c2ccc(/C=C/c3ccccc3)cc2O[C@H]1CN(C)C(=O)C1CC1	?	.	13	-6	-1	-9
CO[C@H]1CN(C)C(=O)c2cc(NS(=O)(=O)CC(F)(F)F)ccc2OC[C@@H](C)N(Cc2ccccn2)C[C@H]1C	0	.	3	-3	4	-1
O=C(CNC(=O)OCc1ccccc1)Nc1ccc(F)cc1	-7	-13	5	2	32*	13
FC(F)Oc1ccc(/C=N/NC(=S)Nc2cc(C(F)(F)F)ccc2Cl)cc1	.	-2	111*	.	.	.
COc1ccc(S(=O)(=O)N2CCCCCC2)cc1C(=O)N(C)Cc1ccc(C(C)(C)C)cc1	59*	-12	-50	-15	-1	-24
CCC(=O)N1CC2(C1)[C@@H](c1ccc(-c3ccccc3C)cc1)[C@@H](CO)N2C(=O)CC	37*	.	0	.	2	-5
O=Cc1c(OCc2ccccc2)ccc2ccccc12	-6	-4	-3	32	-3	-37*
COC(=O)c1cc2ccccc2c(-c2c(OC)c(C(=O)OC)cc3ccccc23)c1OC	.	-5	.	2	.	.
O=C(Cc1cccnc1)N1CC2(C1)[C@@H](c1ccccc1)[C@@H](CO)N2C(=O)C1CCOCC1	22*	.	-3	12	-1	2
Cc1cc(C(=O)N/N=C/c2cc(Br)cc(Br)c2OC(=O)c2cccc(F)c2)n[nH]1	2	-11	1	6	3	-31*
Cc1ccc(S(=O)(=O)Nc2ccc(O)c(Sc3ncn[nH]3)c2)cc1	15	-35	8	10	-3	7
C[C@@H]1CN([C@H](C)CO)C(=O)c2cc(NC(=O)CCCCCC(=O)Nc3ccccc3N)ccc2O[C@H]1CN(C)S(=O)(=O)c1cccs1	5	.	5	3	-1	-4
Cc1cc(OCC(=O)NC(Cc2ccc(Cl)cc2)C(=O)O)c2c(C)c(C)c(=O)oc2c1 (stereo not drawn)	92*	.	.	-4	23	.
SMILES	DENV2 CPE	CaV13 ICDI inh	GSIS activator	PGC1a acetyl inh	ERAP1 inh	Ecoli rRNA inh
Cc1ccnn1CC(=O)N/N=C/c1c[nH]c2ccccc12	-4	-5	14	-1	-1	-39*
O=C(Nc1ccccc1)[C@@H]1[C@@H](CO)[C@@H]2Cn3c(cccc3=O)[C@H]1N2C(=O)c1ccccc1	1	.	0	.	-1	1
COc1ccc(CN(C)C(=O)C23CC4CC(CC(Cl)(C4)C2)C3)c(OC)c1OC	-6	-7	-16	-4	-4	-29*
C[C@H](CO)N1C[C@H](C)[C@@H](CN(C)Cc2ccc(C(F)(F)F)cc2)Oc2ccc(NS(C)(=O)=O)cc2CC1=O	-4	.	-20	-15	-2	-21
O=C(C[C@@H]1CC[C@@H]2[C@H](COC[C@@H](O)CN2C(=O)c2cccnc2)O1)NCc1ccccc1	-10	.	6	0	0	0
Cc1nc2ccc(NC(=S)NC3CCCCC3)cc2nc1C	.	-8	13	.	-1	-28*
CC(C)CC1C(=O)N(Cc2cn(Cc3ccco3)nn2)CCS(=O)(=O)N1Cc1ccc(-c2ccc(Cl)cc2)cc1 (stereo not drawn)	23*	-3	.	-9	-3	.
CCc1nc(N)c(C#N)c(-c2cccnc2)c1C	.	.	.	6	.	.
COc1ccc(C(=O)Nc2ccc(OC)c(OC)c2)cc1	.	-5	8	-10	.	.
CC(C)CC#Cc1ccc([C@H]2[C@@H](CO)N3CCCCN(S(=O)(=O)c4ccc(F)cc4)C[C@@H]23)cc1	-19	.	7	-7	-2	1
CC[N+]1(C)CCC(O)(/C=C/c2ccccc2)C(C(=O)/C=C/c2ccccc2)C1 (stereo not drawn)	-12	-6	80*	-32	3	9
CO[C@H]1CN(C)C(=O)c2ccc(NC(=O)c3ccccc3)cc2OC[C@H](C)N(C(=O)C2CC2)C[C@@H]1C	16	.	3	1	0	-5
C[C@H]1CN([C@@H](C)CO)C(=O)c2cc(/C=C/c3ccccc3)cnc2O[C@@H]1CN(C)S(=O)(=O)c1ccccc1	-3	.	23	-4	0	-8
COc1cc(OC)c(OC)cc1/C=C/c1cc(C(=O)O)c2ccccc2n1	3	-3	18	.	.	-30*
C[C@H](NC(=O)C[C@@H]1C[C@H]2c3cc(NS(C)(=O)=O)ccc3O[C@H]2[C@H](CO)O1)c1ccccc1	-1	.	10	10	-2	-1
